The sequences below were run against HOXB4 (Homo sapiens, UniProt P17483 148-234, V174I) (assay: PBM; 200 nM protein, PBS). Conditions: dsDNA, one strand shown.
HOXB4, sequence (P17483 148-234 V174I): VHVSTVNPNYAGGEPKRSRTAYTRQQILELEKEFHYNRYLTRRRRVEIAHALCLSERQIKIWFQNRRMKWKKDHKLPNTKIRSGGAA
With AATAGCCA the binding signal was 10.3 upbm affinity estimate (log intensity, higher = more binding, comparable within an allelic series). With AATACAAG the binding signal was 9.49 upbm affinity estimate (log intensity, higher = more binding, comparable within an allelic series). With AGCTTGGA the binding signal was 7.63 upbm affinity estimate (log intensity, higher = more binding, comparable within an allelic series). In the case of GCGCGGGA, the binding signal is reported as 7.49 upbm affinity estimate (log intensity, higher = more binding, comparable within an allelic series). In the case of CCGGTGAG, the binding signal is reported as 7.62 upbm affinity estimate (log intensity, higher = more binding, comparable within an allelic series). CGTGCCGC was tested, and the binding signal was 7.57 upbm affinity estimate (log intensity, higher = more binding, comparable within an allelic series). For CGGGAAAG, the binding signal was 7.56 upbm affinity estimate (log intensity, higher = more binding, comparable within an allelic series). GGACCGAC was tested, and the binding signal was 7.41 upbm affinity estimate (log intensity, higher = more binding, comparable within an allelic series). With CGGGCTGC the binding signal was 7.82 upbm affinity estimate (log intensity, higher = more binding, comparable within an allelic series). For CGCCGACG, the binding signal was 7.86 upbm affinity estimate (log intensity, higher = more binding, comparable within an allelic series). In the case of GTGATGGA, the binding signal is reported as 9.3 upbm affinity estimate (log intensity, higher = more binding, comparable within an allelic series). In the case of AGACCTAG, the binding signal is reported as 7.5 upbm affinity estimate (log intensity, higher = more binding, comparable within an allelic series). For CGAATCTC, the binding signal was 7.74 upbm affinity estimate (log intensity, higher = more binding, comparable within an allelic series). CTCCCGGC was tested, and the binding signal was 7.56 upbm affinity estimate (log intensity, higher = more binding, comparable within an allelic series). With CACGTGGG the binding signal was 7.46 upbm affinity estimate (log intensity, higher = more binding, comparable within an allelic series). GGCTAATA was tested, and the binding signal was 11.9 upbm affinity estimate (log intensity, higher = more binding, comparable within an allelic series). GCTCCCCC was tested, and the binding signal was 7.43 upbm affinity estimate (log intensity, higher = more binding, comparable within an allelic series). In the case of AACGATAT, the binding signal is reported as 10.9 upbm affinity estimate (log intensity, higher = more binding, comparable within an allelic series). For CCAGTTGC, the binding signal was 7.61 upbm affinity estimate (log intensity, higher = more binding, comparable within an allelic series). In the case of CGGGATGC, the binding signal is reported as 7.57 upbm affinity estimate (log intensity, higher = more binding, comparable within an allelic series). In the case of CAGGACGC, the binding signal is reported as 7.46 upbm affinity estimate (log intensity, higher = more binding, comparable within an allelic series). With AGAAATAA the binding signal was 10.1 upbm affinity estimate (log intensity, higher = more binding, comparable within an allelic series). With CTGGCGAC the binding signal was 7.45 upbm affinity estimate (log intensity, higher = more binding, comparable within an allelic series). With AGGAGGAG the binding signal was 7.57 upbm affinity estimate (log intensity, higher = more binding, comparable within an allelic series). In the case of AAATGTTA, the binding signal is reported as 10.4 upbm affinity estimate (log intensity, higher = more binding, comparable within an allelic series). For ATTAGTTG, the binding signal was 11.5 upbm affinity estimate (log intensity, higher = more binding, comparable within an allelic series). In the case of ATCTATAA, the binding signal is reported as 11.1 upbm affinity estimate (log intensity, higher = more binding, comparable within an allelic series). CTATTTGA was tested, and the binding signal was 9.85 upbm affinity estimate (log intensity, higher = more binding, comparable within an allelic series). With GTCGATGA the binding signal was 9.24 upbm affinity estimate (log intensity, higher = more binding, comparable within an allelic series). For AATTGGTA, the binding signal was 11 upbm affinity estimate (log intensity, higher = more binding, comparable within an allelic series). With CTACCGCC the binding signal was 7.48 upbm affinity estimate (log intensity, higher = more binding, comparable within an allelic series). In the case of CTGGGGGA, the binding signal is reported as 7.53 upbm affinity estimate (log intensity, higher = more binding, comparable within an allelic series). AGATGATG was tested, and the binding signal was 11.1 upbm affinity estimate (log intensity, higher = more binding, comparable within an allelic series). With CAGCGGAC the binding signal was 7.43 upbm affinity estimate (log intensity, higher = more binding, comparable within an allelic series). For AATTTCTG, the binding signal was 9.62 upbm affinity estimate (log intensity, higher = more binding, comparable within an allelic series). AAGCCAAT was tested, and the binding signal was 10.6 upbm affinity estimate (log intensity, higher = more binding, comparable within an allelic series). For ACAACGAT, the binding signal was 9.27 upbm affinity estimate (log intensity, higher = more binding, comparable within an allelic series). ACTAATAA was tested, and the binding signal was 12.5 upbm affinity estimate (log intensity, higher = more binding, comparable within an allelic series). With GAGCTGCA the binding signal was 7.45 upbm affinity estimate (log intensity, higher = more binding, comparable within an allelic series). With ATAAAGTA the binding signal was 10.6 upbm affinity estimate (log intensity, higher = more binding, comparable within an allelic series).

These sequences were tested against MSX2 (Homo sapiens, UniProt P35548 130-214, R199I) (assay: PBM; 200 nM protein, PBS). Conditions: dsDNA, one strand shown.
MSX2 (Homo sapiens, UniProt P35548 130-214, R199I), sequence (P35548 130-214 R199I): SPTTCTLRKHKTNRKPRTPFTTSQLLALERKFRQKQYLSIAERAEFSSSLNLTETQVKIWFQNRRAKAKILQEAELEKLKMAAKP
With GCGCGGGA the binding signal was 9.54 upbm affinity estimate (log intensity, higher = more binding, comparable within an allelic series). With CGTGCCGC the binding signal was 9.41 upbm affinity estimate (log intensity, higher = more binding, comparable within an allelic series). For CGGGCTGC, the binding signal was 9.39 upbm affinity estimate (log intensity, higher = more binding, comparable within an allelic series).

These sequences were tested against ALX3 (Homo sapiens, UniProt O95076 139-225, N203Q) (assay: PBM; 200 nM protein, PBS). Conditions: dsDNA, one strand shown.
ALX3, sequence (O95076 139-225 N203Q): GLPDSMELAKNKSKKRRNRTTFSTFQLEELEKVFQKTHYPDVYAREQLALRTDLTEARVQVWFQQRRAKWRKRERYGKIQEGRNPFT
With CTCCCGGC the binding signal was 7.65 upbm affinity estimate (log intensity, higher = more binding, comparable within an allelic series). For CTGGGGGA, the binding signal was 7.77 upbm affinity estimate (log intensity, higher = more binding, comparable within an allelic series). For ACTAATAA, the binding signal was 8.53 upbm affinity estimate (log intensity, higher = more binding, comparable within an allelic series).

What follows are sequences tested against MSX2 (Homo sapiens, UniProt P35548 130-214) (assay: PBM; 200 nM protein, PBS). Conditions: dsDNA, one strand shown.
MSX2 (Homo sapiens, UniProt P35548 130-214), sequence (P35548 130-214): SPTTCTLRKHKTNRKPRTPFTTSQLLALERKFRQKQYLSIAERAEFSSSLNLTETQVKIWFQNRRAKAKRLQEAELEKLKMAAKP
In the case of GCGCGGGA, the binding signal is reported as 9.49 upbm affinity estimate (log intensity, higher = more binding, comparable within an allelic series). CGTGCCGC was tested, and the binding signal was 9.35 upbm affinity estimate (log intensity, higher = more binding, comparable within an allelic series). For CGGGCTGC, the binding signal was 9.57 upbm affinity estimate (log intensity, higher = more binding, comparable within an allelic series).

Each sequence was assayed against MSX2 (Homo sapiens, UniProt P35548 130-214, F161Y) (assay: PBM; 200 nM protein, PBS). Conditions: dsDNA, one strand shown.
MSX2 (Homo sapiens, UniProt P35548 130-214, F161Y), sequence (P35548 130-214 F161Y): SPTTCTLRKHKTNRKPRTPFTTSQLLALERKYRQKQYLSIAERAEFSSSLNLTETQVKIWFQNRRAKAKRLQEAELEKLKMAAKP
With GCGCGGGA the binding signal was 9.51 upbm affinity estimate (log intensity, higher = more binding, comparable within an allelic series). With CGTGCCGC the binding signal was 9.43 upbm affinity estimate (log intensity, higher = more binding, comparable within an allelic series). In the case of CGGGCTGC, the binding signal is reported as 9.57 upbm affinity estimate (log intensity, higher = more binding, comparable within an allelic series).

From article PMC11006913
